Test results published in the supplement of paper PMC6555819.

Tested on: VDR:RXRa (NR concentration 270 nM, RXRa partner concentration 90 nM)
Test: PBM binding z-score (relative to random genomic background probes); higher = stronger binding; sequences stand for … in GC…GCGATTGACAGCGTAGAATGAAGG
Outline: (§1)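 Antibodies against each partner of ligand-free nuclear receptor dimers (one per run) detected binding on custom Agilent 4×180K protein-binding microarrays after 1 h incubation. The double-stranded probes had 34-nt variable regions carrying direct-repeat seeds, single-nucleotide variants, half-site ablations and random human genomic background sequences. Binding z-scores, from regression-normalized fluorescence, use the random background probes as reference.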

In order of rising PBM binding z-score:
1. CCTACTGGGCCATCAGGGCATTGATATCAACGTT  -0.589
2. ACAGACAGGTGAGTGAAGGTAAATCAGCTGGACG  -0.406
3. ATCGAAAGGACGAGGTGAGTATAGAGAAAGGGAA  -0.203
4. GCGACTGGGGCATCAGCAGGTTACCGTAACTTAA  -0.147
5. GCGACTGGGGCAAAGCAGGTTACCAAAAGGTTGG  0.136
6. TCTTGTAGATCAAGCAGGATAAGAAAGCCTGAGT  0.405
7. GCTAGCAGGACATTTGGGTCACTCAATGACGGGC  0.429
8. TCATATATGTAAACAGGTGAAAGTCCGTAAGTTA  1.31
9. GCTGCTAGGTCAACTGTTGGTCAGCTAAAGCTCG  1.39
10. ATCTCTACGTAAAGTTCAGTGAAAGATCGATAGA  1.67
11. TCATATAGGTAAAAGGTGAAAGTAGGTGTGGTAA  1.93
12. ATCTCTAGGTAACAAGTTCAGAGAAAGAGAGGAC  2.01
13. CCTAGCAGCCCAGGGTCACTCAAGCATTTCGCTT  2.44
14. TCTCGGAGGGCACGAAAGGTCAGAGCTCGACATC  4.66
15. CCTTACGGGTCACGAGGTTATCGCACGACGAGCG  5.31
16. CAAACTCGGTCAAAGGTCAAAGTCGAGCCAACCA  6.22

Tested on: VDR homodimer (NR concentration 270 nM)
Test: as above
Outline: as §1

In order of rising PBM binding z-score:
1. GCAGACAGGTGAAACGCAGGTAAGTCAGGGTGGC  -0.728
2. GCGACTGGGGCATCAGCAGGTTACCGTAACTTAA  -0.576
3. CATACAGGGCCAGCTAGGCCAGAGTAGGGACGGC  -0.491
4. ACAGACAGGTGAGTGAAGGTAAATCAGCTGGACG  -0.366
5. GCTGCTAGGTCAACTGTTGGTCAGCTAAAGCTCG  -0.34
6. GCGACTGGGGCAAAGCAGGTTACCAAAAGGTTGG  -0.329
7. CCGACTGGGCCAAGGTTACCATAACGCACAGCCA  -0.176
8. CCTACTGGGCCATCAGGGCATTGATATCAACGTT  -0.114
9. TCATATAGGGAAACAGGTGAAAGTCCGTAAGTTA  -0.0866
10. ACTAGCAGGCCAAATTTGGGTCACTCAAACAAAG  -0.0164
11. TCTTGTAGATCAAGCAGGATAAGAAAGCCTGAGT  0.105
12. CCGAGTAGGTTACGGGGCATTCAGGCAACGGTGA  0.121
13. ATCTCTAGGTAAGACTCAGTTCTGTGAAGAACGC  0.278
14. ATCGAAAGGACGAGGTGAGTATAGAGAAAGGGAA  0.284
15. TTACCAAGGAGAAGGTCGTTGATCCCTCTGTAGA  0.372
16. TGAATGAGGTTAAAGATCAGAGAACGTGGCGTCG  0.373
17. TCATATATGTAAACAGGTGAAAGTCCGTAAGTTA  0.413
18. AGTCAAAGTGCACTAGGTAACGTAAGATTCAGCT  0.442
19. TCATATAGGTAAAAGGTGAAAGTAGGTGTGGTAA  0.549
20. CCTCGGAGGACAATAGGAGGTCAGAGCTGCCAGA  0.843
21. GCTAGCAGGACATTTGGGTCACTCAATGACGGGC  0.846
22. AGTCACAGTTCAGGACGAGGTAACGTAAAGCACG  0.905
23. TAGCCTAGGTCATTAAGGGGCCAGTATAGAAAGC  0.937
24. TAGCCTAGGTCATGCGGGCCAGTTTAGTGTCGGC  0.95
25. TCATATAGGTAATACAGGTGCAAGTCGGCATCTA  1.03
26. TCTCGGAGGGCACGAAAGGTCAGAGCTCGACATC  1.1
27. AGAACGAGGGCACGCGGAGTTGATAGCAGAGTAG  1.18
28. TGTCATAGTTCAAAGGTAACGTAAGTATCCACAC  1.23
29. ATCTCAAGGTAAAAGTTCAGTGAATCCCGAGGAT  1.28
30. CCTAGCAGCCCAGGGTCACTCAAGCATTTCGCTT  1.33
31. CGGACGAGGGCATGAGTTGATAGCAAATGCCGAT  1.46
32. GGATCGAGGGCAAAGTTGATAGCATCTGTCGACG  1.94
33. CCTTACGGGTCACGAGGTTATCGCACGACGAGCG  2.04
34. ATCTCTACGTAAAGTTCAGTGAAAGATCGATAGA  2.27
35. CCTACTGGGCCAAGGTCATCGATCAGTCAAAGCA  2.38
36. ATCTCTAGGTAACAAGTTCAGAGAAAGAGAGGAC  2.72
37. CAAACTAGGTCAACAGGTCAAAGTCCGCTTCCCG  2.78
38. CCTACTGGCCCAAGGTCATTGATCAGTCAAAGCA  2.79
39. CAAACTCGGTCAAAGGTCAAAGTCGAGCCAACCA  3.31
40. CAAACTAGGTCAGAGGTCAAAGTCGAGCCAACCA  4.21
